Experimental data: the supplement of paper PMC11417369
± gives the standard deviation of the averaged measurements. The full ranking holds about 25,000 sequences; the median of “ln(normalized median fluorescence intensity)” is about 8.9, and the highest 2% start at about 10. Many of the other results were omitted from the sample, so the highest values are more common in it than they were.

These sequences were tested on PfAP2-LT AP2 domain (GST-tagged) (assay: gcPBM binding intensity (ln(normalized median fluorescence intensity)); higher = stronger DNA binding).
Procedure, shortened: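 For binding intensity, the highest Masliner-normalised natural-log median intensity across replicate spots of either probe orientation was taken. Protein bound to the array was stained with Alexa488 anti-GST antibody and scanned at 488 nm. The protein, GST-tagged P. falciparum DNA-binding domains from E. coli at about 25 μg on average, had been applied for 1 h to an Agilent 4 × 180k array of primer-extended double-stranded 36-bp intergenic genomic probes and negative controls.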

Sequence | gcPBM binding intensity (ln)
ATACAATAAAGGTGTACACATATATGATGCAAGATG [CACACA_site5897] | 9.29 ± 0.52
ATAAATAAAAAACACACACACACACCCAAAAAAAAA [CACACA_site2624] | 9.88 ± 0.3
TACAGACAGAAATGCACACACATATATATATATATA [CACACA_site2283] | 10.2
ATAAATACAGATAACACACACATATATATATATATA [CACACA_site5431] | 10.225 ± 0.0071
AAAAAAAAAAAAAACACACACACACGCAAATACATA [CACACA_site6474] | 10.3 ± 0.27
CTATAAAAATATAATTGTACAAATTTTTATATCTTA [XGTACX_site7722] | 8.35 ± 0.45
CAGGCACTAATAAACACACACATATAAATATAAATA [CACACA_site6320] | 9.38 ± 0.59
CGATTTTTTAAGTTTGTGCACTTAAAAACTATAACA | 8.53 ± 0.47
AAATCTTAATAAAGTTGTACATAATTATGTTTAATA [XGTACX_site3348] | 8.55 ± 0.49
TATTAAACGAAACACACACACACACCCATATATAAA [CACACA_site759] | 10.23 ± 0.099
ATACAACAAAAATAAGCACACACAAATATACATACA [CACACA_site9201] | 9.7 ± 0.4
TACACGCATGGACACACACACACACCCATATATATA [CACACA_site4522] | 10.3 ± 0.35
TAAATTATCTTTTTATGTACTTATTTTTATTATTTT [XGTACX_site3158] | 8.73 ± 0.55
TTCTATTTTAATATCTGTACATAATAAAGATCCATT [XGTACX_site1142] | 8.46 ± 0.49
TTTTGAAGCTTTAAAACATATATATATATATATATA [CACACA_negctrl_site184] | 9.75 ± 0.41
ACCCTATAGGTAACTACACACCGCATATTGTTTACT [CACACA_site7436] | 9.15 ± 0.34
TATTTACATATTTATATACACACTTTTGCGTGTCTG [CACACA_site1110] | 9.36 ± 0.67
TTATATAAAGAATGTACACACAGAAATGCACCCACA [CACACA_site2282] | 9.39 ± 0.2
TATGCACGCGAACACACACACACAACTAAAAAATAA [CACACA_site7251] | 9.79 ± 0.37
ACAAAAAAAATAAGCACACATATATATATATATATA [CACACA_site816] | 10.1 ± 0.38
CACAAGAAAATTCACACACACACATATATATATATA [CACACA_site3880] | 10.2 ± 0.14

Sequence | gcPBM binding intensity (ln)
GAATACACCACGCACACACACTTGAGAAAAAATAAA [CACACA_site7747] | 9.66 ± 0.47
TTAACTATAATAAAATGTACATATGTAACATATATA [XGTACX_site7790] | 8.66 ± 0.4
AAAAAAATTAATATGTCAGCACATATATACATACAT [GTGCAC_negctrl_site110] | 8.88 ± 0.41
AAAAAATACAGACACACACACACACGCATATAAATA [CACACA_site7644] | 10.1 ± 0.25
AAAAGATAATTATGCACACACACACCCCCACCCAAC [CACACA_site2570] | 10.38 ± 0.064
TTTTCTATATAGTGTTGTACATTATTGTGTAAAAAT [XGTACX_site3223] | 8.7 ± 0.46
TATACATACACATACACACATACACCCATACACATA [CACACA_site1746] | 9.69 ± 0.33
TATATTATTTTATATTGTACATACCAAATATTATAT [XGTACX_site1693] | 8.68 ± 0.41
AAAAAAGAAAAAAGGACACACATAAATATACTCACG [CACACA_site2904] | 9.16 ± 0.48
TCCTGTTGAGAATGGCGTACATATAAATATTATATA [XGTACX_site1841] | 8.55 ± 0.42
AAAAAAAAAAAAAACACACACACACCCAAATACATA [CACACA_site708] | 9.99 ± 0.24
TTCTTAATTTAAAATTGTACTTAAGTAATACTTATG [XGTACX_site3928] | 8.49 ± 0.57
TTTATTAAACTTGACACACACACACCCACATATATA [CACACA_site760] | 9.8 ± 0.28
TATCTGTATTTGTATACACACAAATGTATTTATTTA [CACACA_site4830] | 8.94 ± 0.44
AAAAAAAAAAAACACACACACATAGACCTCCAATAG [CACACA_site3562] | 9.77 ± 0.25
TTTGTCATTTTATTATGTACTCAGCATATAGGGGGG [XGTACX_site505] | 10.3 ± 0.33
AATTGTGCATTATATTGTACACGTGTTGTATATATT [XGTACX_site975] | 9.18 ± 0.33
AATATATAGAAACACACACACAAAAAAAAAAAAAAA [CACACA_site1326] | 9.27 ± 0.47
CATATACACGAACACACACACACACGCACAAAAAAA [CACACA_site6376] | 10.1 ± 0.24
AAGAACAGAACGTACACACACATATTTATATTTATA [CACACA_site7594] | 9.55 ± 0.3
TTTATTTATTAATACACACACACACCCCCACAAAAT [CACACA_site240] | 10.1 ± 0.22

Sequence | gcPBM binding intensity (ln)
CGTGGGAGCAGACACACACACACACCCATATATATA [CACACA_site334] | 9.99 ± 0.5
TTTGAACATTTTGCAAGTACAAAAAAATAATATATC [XGTACX_site8079] | 8.65 ± 0.42
AAAAAAACATGAAACACACACAAATATATATATATA [CACACA_site1884] | 9.53 ± 0.52
AATAAAGGAGCCTATGAACACACACCGGTACATATA [CACACA_site9352] | 9.33 ± 0.51
TTTCTTTTTTTTTTTTTTTCTGGCTTTTTCTCTTTT [TGCATGCA_negctrl_site599] | 8.69 ± 0.49
ATAATATGAAAACACACACACACACTAATAAAAAAA [CACACA_site8617] | 10.3 ± 0.16
GGACAACAAACAAACACACACAAAAAAAAAATAAAA [CACACA_site3791] | 9.6 ± 0.71
ATAAAATGAACAAACACACACACATATATATATATA [CACACA_site2402] | 10.2 ± 0.13
CACAGACACCCATACACACACATACCCATATATATA [CACACA_site5023] | 9.56 ± 0.34
TATAAGAAATAAAACCTGATTATAAACCTGTAACCA [CACACA_negctrl_site1302] | 8.63 ± 0.37
TATATACATACATATACACACATATATATATATATA [CACACA_site401] | 9.72 ± 0.21
ATAAAAAGGAAACACACACACACACCCATATATATA [CACACA_site904] | 10.41 ± 0.042
TCATTCATATGTTACACACACACACCCACATAAAAA [CACACA_site3245] | 9.8 ± 0.23
ATAGTATACAGACACACACACACACGGATATAAATA [CACACA_site6914] | 10.1 ± 0.36
TATACATACAGACCCACACACAAAAAAAAAAAAAAA [CACACA_site6536] | 9.35 ± 0.5
ACACATATAATAGTTACATGCAAAAATACTTTTATT [TGCATGCA_site785] | 9.03 ± 0.47
AAAAAAAATCAAATGGGTACTTATTCTTAATAATAT [XGTACX_site3792] | 8.61 ± 0.33
ATTTTTTTGGAATTCACACACAAAAAAAAAAATAAA [CACACA_site2081] | 8.79 ± 0.47
AAAAAAAAAATATATATATATATATATATATATATA [GTGCAC_negctrl_site467] | 10.1 ± 0.2
